From PubChem BioAssay (NCI) come the findings set out here.

Among the test systems are DU-145 prostate; K-562 leukemia; MALME-3M melanoma; MDA-MB-231 breast; RXF 393 renal; SF-268 CNS; SF-295 CNS; SF-539 CNS; UACC-257 melanoma; M14 melanoma.
Holding throughout (assay): NCI-60 one-dose screen, 48 h (100 = growth as untreated, 0 = no growth, -100 = all killed)
Common to all, as to settings: 10 µM

About 83,000 compounds went through this panel and 20% of them were active in at least one assay; those are over-represented in the sample as a whole.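 A percent growth of 40 corresponds to 60% growth inhibition; 0 means no net growth; -100 means all cells died. Active threshold: below 10.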 Unmarked numbers belong to inactive results. Active and inactive are the calls of the source.

For the compound `CCOc1ccc(-n2cc(-c3ccc(N(C)C)cc3)[n+]3c2CCCCC3)cc1`, the growth in the test with DU-145 prostate is 25.7%; in the test with K-562 leukemia, 9.14% (active); in the test with MALME-3M melanoma, 2.39% (active); in the test with MDA-MB-231 breast, 19.4%; with RXF 393 renal, 39.7%; with SF-268 CNS it was 29.1%. Besides, the growth in the test with SF-295 CNS is -14.7% (active); with SF-539 CNS, 26.6%; in the test on UACC-257 melanoma, -12.6% (active); in the test with M14 melanoma, 10.4%.
Take `O=C(Nc1cccc(F)c1)Nc1cccc(Cl)c1`: the growth was 65.8% with DU-145 prostate; 10.9% in the test with K-562 leukemia; 84.6% with MALME-3M melanoma; 80.7% with MDA-MB-231 breast; 104% with RXF 393 renal; 80.4% in the test on SF-268 CNS. Also, the growth in the test on SF-295 CNS was 92.7%; with SF-539 CNS it was 105%; with UACC-257 melanoma, 87.7%; in the test with M14 melanoma it was 100%.
Consider `COc1ccc(Nc2ccnc(N3CCN(c4ccnc5cc(Cl)ccc45)CC3)n2)cc1`, for which the growth with DU-145 prostate is 15.6%; in the test with K-562 leukemia, 2.55% (active); with MALME-3M melanoma it was 5.65% (active); in the test on MDA-MB-231 breast, 24.8%; with RXF 393 renal, -26.6% (active); in the test with SF-268 CNS, 30.3%. Moreover, the growth with SF-295 CNS is -4.17% (active); in the test with SF-539 CNS, -31.4% (active); in the test with UACC-257 melanoma, -1.27% (active); in the test with M14 melanoma it was -13.3% (active).
Turning to `CCN1CCN(c2nc(NNC(=O)c3cccc(OC)c3)nc(N3CCN(C(c4ccccc4)c4ccccc4)CC3)n2)CC1`, the growth in the test with DU-145 prostate was 81.4%; with K-562 leukemia it was 16.5%; in the test with MALME-3M melanoma it was -79.5% (active); in the test with MDA-MB-231 breast it was 71.9%; in the test with RXF 393 renal it was 56.1%; in the test on SF-268 CNS it was 80.9%. Further, the growth was 84% in the test on SF-295 CNS, 71.6% in the test with SF-539 CNS, 45.9% with UACC-257 melanoma and -43.2% (active) in the test with M14 melanoma.
On to `COc1cccc(C2(C)Nc3ccccc3-c3nc4ccccc4n32)c1` (stereo not given), for which the growth is 112% with DU-145 prostate; 100% in the test on K-562 leukemia; 108% in the test with MALME-3M melanoma; 101% with MDA-MB-231 breast; 111% in the test with RXF 393 renal; 110% in the test with SF-268 CNS. The growth in the test with SF-295 CNS was 94.6%; in the test with SF-539 CNS, 105%; with UACC-257 melanoma it was 110%; in the test on M14 melanoma it was 102%.
Consider `O=C(Nc1cccc(Cl)c1)Nc1cc2ncncc2cc1OCc1cccc(F)c1`, for which the growth was 18.9% in the test on DU-145 prostate; 8.22% (active) in the test on K-562 leukemia; 10.8% with MALME-3M melanoma; 27.2% in the test with MDA-MB-231 breast; 31.5% in the test with RXF 393 renal; 26.6% in the test on SF-268 CNS. For the same compound, the growth in the test with SF-295 CNS was 7.22% (active); in the test on SF-539 CNS, 36%; in the test on UACC-257 melanoma, -34.2% (active); in the test on M14 melanoma, -18.2% (active).
Regarding `O=S(=O)(NC1c2ccccc2Oc2ccccc21)c1cc(Cl)ccc1Cl`, the growth was 113% in the test on DU-145 prostate; 89.8% in the test on K-562 leukemia; 102% with MALME-3M melanoma; 97.4% in the test with MDA-MB-231 breast; 93.1% with RXF 393 renal; 99.1% in the test on SF-268 CNS. In addition, the growth was 101% in the test with SF-295 CNS, 98.2% with SF-539 CNS, 102% with UACC-257 melanoma and 98.9% with M14 melanoma.
For `O=C(NCCc1nccs1)c1cnc2c(S)cccc2c1`, the growth with DU-145 prostate is 22.9%; in the test with K-562 leukemia it was 4.3% (active); in the test on MALME-3M melanoma, 40.1%; in the test on MDA-MB-231 breast, 13.6%; in the test with RXF 393 renal, 9.59% (active); in the test on SF-268 CNS, 37.7%. Moreover, the growth with SF-295 CNS was 38.8%; with SF-539 CNS, 22.8%; in the test with UACC-257 melanoma it was 17.7%; in the test with M14 melanoma it was 10.7%.
Consider `CCCCCCCCCCSC(=N)N` (tested in a mixture with another compound), for which the growth was 79.6% with DU-145 prostate; 9.73% (active) with K-562 leukemia; 82.7% in the test on MALME-3M melanoma; 7.07% (active) in the test on MDA-MB-231 breast; 64.5% with RXF 393 renal; 79.1% in the test on SF-268 CNS. In addition, the growth was 94.4% with SF-295 CNS, 83.4% in the test with SF-539 CNS, 99.5% with UACC-257 melanoma and 65.5% in the test with M14 melanoma.
`CCN(CC)CCn1c(=N)n(CC(O)c2ccc(Cl)c(Cl)c2)c2ccccc21` (stereo not given): the growth in the test on DU-145 prostate is 97%; with K-562 leukemia, -0.392% (active); in the test on MALME-3M melanoma, -35.6% (active); in the test with MDA-MB-231 breast it was 45.1%; in the test with RXF 393 renal, 76.3%; with SF-268 CNS it was 87.2%. For the same compound, the growth was 103% in the test with SF-295 CNS, 42.4% with SF-539 CNS, -59.8% (active) in the test with UACC-257 melanoma and -58.6% (active) in the test with M14 melanoma.
On to `Clc1cc(Cl)c(OCCCCCCN2CCNCC2)c(Cl)c1`, for which the growth with DU-145 prostate was 67.1%; in the test on K-562 leukemia it was -43.6% (active); with MALME-3M melanoma it was 50.1%; in the test with MDA-MB-231 breast it was -8.55% (active); with RXF 393 renal, 24.1%; with SF-268 CNS, 55.3%. The growth in the test on SF-295 CNS is -37.8% (active); with SF-539 CNS, 49%; with UACC-257 melanoma it was -1.75% (active); with M14 melanoma, -43.9% (active).
With `C=CCOc1ccc2c(c1)CC[C@@H]1[C@@H]2CC[C@]2(C)C(=O)/C(=N/O)C[C@@H]12`, the growth was 21.8% with DU-145 prostate; 19.5% in the test with K-562 leukemia; 74.4% in the test on MALME-3M melanoma; 9.69% (active) with MDA-MB-231 breast; 1.96% (active) in the test with RXF 393 renal; 43.8% in the test with SF-268 CNS. For the same compound, the growth is 78.7% in the test on SF-295 CNS, 86.6% in the test on SF-539 CNS, 76.5% in the test on UACC-257 melanoma and 61.3% in the test on M14 melanoma.
Consider `Cc1nnc2c3nnc(-c4ccc(Cl)cc4)n3c3ccccc3n12`, for which the growth in the test with DU-145 prostate is 103%; with K-562 leukemia, 90%; with MALME-3M melanoma, 88.6%; with MDA-MB-231 breast it was 100%; in the test with RXF 393 renal, 102%; in the test with SF-268 CNS it was 100%. Also, the growth was 88.2% in the test on SF-295 CNS, 92.2% in the test on SF-539 CNS, 98.1% in the test on UACC-257 melanoma and 96.7% in the test on M14 melanoma.
